TWEAK Fn14 block: inhibitors of TWEAK-Fn14 interaction signaling | AID 1159606 | 2% of 360,000 active | inhibition, % at 10 µM | TWEAK-stimulated Fn14 reporter cells, luciferase luminescence, 8 h; in the data active means inhibition above about 50%
Shn3 3UTR inh: Schnurri-3 reporter inhibition in Clone20 osteoblasts | inhibition, % at 12.5 µM | 0.52% of 360,000 active | AID 588674 | Clone20 osteoblast Shn3 3'UTR firefly luciferase, 24 h;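 active means mean inhibition of at least 75% with every replicate also reaching 75%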;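 further: 0% = median of neutral control wells and 100% = pilot-screen positive control compound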
Peg3 prom inh: Peg3 promoter activity inhibition | HeLa PEG-Prom luciferase reporter, luminescence, overnight | inhibition, % at 20 µM | 1.7% of 360,000 active | AID 588405;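 active means inhibition of at least 50% at 20 µM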
TRPM1 prom inh: reduces MITF-dependent TRPM1 promoter luciferase signal; SK-MEL-5 TRPM1 promoter luciferase, 24 h; inhibition, % at 12.5 µM; 0.83% of 330,000 active;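 active means mean inhibition across replicates of 60% or more, whatever share of single replicates reaches that level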
TROY NFkB inh: blocks TROY-dependent signaling in reporter cells; Q293 LMP1-TROYcd NF-kB luciferase reporter, 4 h; inhibition, % at 10 µM; 0.98% of 360,000 active; AID 1347056;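 active means compounds whose plate-normalised and pattern-corrected inhibition of the luciferase reporter signal at the single screening dose is 50% or more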
EBV LMP1 NFkB: Epstein-Barr LMP1 NF-kappaB reporter inhibition; LMP1-induced NF-kappaB luciferase reporter cells, luminescence; inhibition, % at 12.5 µM; 0.69% of 350,000 active; AID 504558; in the data active means inhibition above about 41%;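 further: 0% = neutral control wells and 100% = reference inhibitor control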
Numbers without * were called inactive; . = no result given; ! = a repeat was not active. An excerpt weighted towards active compounds, which were near 4.1% of everything screened.

SMILES	TWEAK Fn14 block	Shn3 3UTR inh	Peg3 prom inh	TRPM1 prom inh	TROY NFkB inh	EBV LMP1 NFkB
COc1ccc2sc(N(CCCN(C)C)C(=O)c3ccc(C(=O)c4ccccc4)cc3)nc2c1	-3	20	-39	-14	-13	1
CCC(C)Sc1ccc(-c2nc3cnccn3c2NC2CCCCC2)cc1 (centres undefined)	-28	7	91*	-11	-50	-24
O=C(O)/C=C/c1ccc(Cn2ccnc2)cc1	23	-6	8	0	3	60*!
CC1(C)CCN2CCC(C)(C)c3c(O)ccc1c32	64*	58	48	64*	47	19
c1ccc(Nc2nnc(-c3cccnc3)s2)cc1	51*	-64	-181	-37	-6	-3
C[C@H](CO)N1C[C@H](C)[C@@H](CN(C)C(=O)NC2CCCCC2)Oc2c(NC(=O)Cc3ccccc3)cccc2C1=O	-1	14	-25	2	11	-5
c1ccc(NC2=NCCN2CC2CCCCCC2)cc1	-13	0	-3	-5	14	5
C[n+]1c2n(c3ccccc31)N=C(c1cc(C(C)(C)C)c(O)c(C(C)(C)C)c1)CS2	88*	90*	86*	0	57*	45*
O=Cc1s/c(=N\S(=O)(=O)c2ccccc2)n(CCCCl)c1Cl	96*	93*	109*	97*	35	3
CN=c1scc(C)n1/N=C/c1ccc2c(c1)OCO2	53*	12	-39	-10	-55	21
Oc1ccc(C[C@H]2CNC(=S)N2CC2CCCN2C[C@H](Cc2ccc(O)cc2)N2C[C@H](Cc3ccccc3)N(CCc3ccccc3)C2=S)cc1 (some centres undefined)	55*	10	12	33	5	2
c1ccc2c(-c3ccc4nncn4c3)cncc2c1	78*	10	6	.	40	.
CCCOc1ccc(-c2nc(SCc3ccccc3)[nH]c(=O)c2C#N)cc1OC	-24	17	22	0	51*	10
O=C(Nc1cccc(Cl)c1)Nc1csc([N+](=O)[O-])c1	72*	30	-67	-6	38	21
O=C1c2ccc3c4c(ccc(c24)C(=O)N1CCCCO)C(=O)N(CCCCO)C3=O	-57	37	49	102*	-44	12
COc1ccc(-c2nn(-c3ccccc3)cc2/C=N/NC(N)=S)cc1OC	69*	20	-16	-6	12	10
CCc1ccccc1NC(=O)COC(=O)c1cccs1	-1	-3	-11	-1	-11	1
Cc1ccccc1C(=O)Nc1nnc([C@@H]2C[C@H](O)[C@@H](CO)O2)s1	5	-30	6	.	6	.
O=C(O)c1cc(N/N=C/c2cccc3ccccc23)ccc1Cl	101*	-146	-276	-88	-19	-45
Cc1cc2c(=O)n(Cc3ccco3)c(SCC(=O)c3ccc(Cl)s3)nc2s1	54*	83	4	2	11	9
O=C(Nc1cccc(C(F)(F)F)c1)c1csc([C@@H]2C[C@H](O)[C@@H](CO)O2)n1	2	9	-4	.	-9	.
Cc1ccc(C)c(NC(=O)CN(C)C(=O)C2COc3ccccc3O2)c1 (centres undefined)	-10	-1	5	3	6	3
CC1=C(C(=O)Nc2cccc(C(=O)N3CCN(c4cccc(C(F)(F)F)c4)CC3)c2)SCCO1	18	76	-8	-12	40	1
O=C(COc1ccccc1)OCc1cc(-c2ccco2)on1	6	-28	-13	0	-12	0
CC(=O)Nc1ccc2c(c1)Cc1c-2cc(Cl)c(NC(C)=O)c1Cl	-3	-11	-40	-19	-35	3
SMILES	TWEAK Fn14 block	Shn3 3UTR inh	Peg3 prom inh	TRPM1 prom inh	TROY NFkB inh	EBV LMP1 NFkB
c1ccc(CNc2nc(-c3ccccn3)nc3ccccc23)cc1	13	64	47	27	21	27
Nc1ncnc(Sc2ccc(Cl)cc2)c1[N+](=O)[O-]	69*	-1	-7	0	-7	1
COc1ccc2[nH]c(C(=O)N/N=C/c3ccc(O)cc3O)cc2c1	-23	89*	39	59	24	40
Cc1nc(Nc2ccc(C(=O)O)cc2)nc(Nc2ccc(C(=O)O)cc2)c1[N+](=O)[O-]	12	-5	11	-2	-1	-5
NC1=NC(=O)/C(=C/c2cccs2)S1	-11	-15	-16	-19	-10	-11
O=C(N/N=C/c1coc2ccc(Cl)cc2c1=O)c1ccncc1	54*	0	0	-13	32	2
COc1ccccc1OCCn1cc(C(=O)O)c2ccccc21	63*	-4	14	1	-25	-9
O=C(CSc1nnc(-c2cccc(S(=O)(=O)N3CCOCC3)c2)n1C1CCCCCC1)NCc1ccccc1	2	12	27	13	6	47*
Cc1ccc([C@H]2C[C@@H](O)[C@H](n3cc(-c4ccc(F)cc4)nn3)CN2C(=O)C2CCCCC2)cc1	12	12	12	.	6	8
CCc1ccc(NC(=O)CSc2nc(=O)n(CCCN(C)C)c3c2CCC3)cc1	7	-8	-15	-3	3	3
COc1ccccc1C(=O)NCCC(=O)N1CCN(S(=O)(=O)c2ccccc2C(F)(F)F)CC1	-12	0	3	-4	-15	-3
Cc1nc(-c2coc3cc(O)c(C)cc3c2=O)cs1	65*	11	-24	18	34	12
Cc1ccc(Cl)cc1-n1ncc2c(NNC(=O)c3ccco3)ncnc21	63*	-3	0	11	-2	2
CN(c1ccc(Cl)cc1)c1cc(=O)n(C)c2ccccc12	-43	9	-39	27	-47	-26
C/C(=N\NC(=O)c1ccc(F)cc1)c1ccccn1	-14	89*	15	44	-71	5
CCN(CC)C(=O)C1=C(C)N(Cc2ccc(F)cc2)C(=O)C(CC(=O)NCc2ccco2)C1 (centres undefined)	21	-14	-4	.	-10	3
O=C(CSc1nc2c(c(=O)[nH]1)CCC2)Nc1cccc(F)c1	0	6	-11	0	-12	-5
CC(C)[C@H](NC(=O)N1CC(=O)Nc2ccccc21)C(=O)N[C@@H](C(=O)O)c1ccccc1	1	3	6	5	-16	-5
COc1ccc(NS(=O)(=O)c2ccc3c(c2)OCCO3)cc1OC	23	75	-1	25	1	32
O=S(=O)(Nc1cccc(S(=O)(=O)N2CCCC2)c1)c1cccs1	21	1	12	-7	-10	-3
N#CC(c1ccc(Cl)cc1)c1cccc(Cl)n1 (centres undefined)	-1	4	8	-14	-7	-6

Compound activity as filed in PubChem BioAssay.
